# Bioassay records: PubChem BioAssay, several laboratories
# Shown are actives, neighbours in structure and some others; about 2.8% of the full set was active somewhere.
# EP2 modulator: EP2 receptor modulators, cAMP readout, primary screen, cell-based, HTRF cAMP, PGE2 stimulation | Prostaglandin E2 receptor EP2 subtype (Homo sapiens), P43116 | EP2-expressing cells, cAMP HTRF FRET, PGE2 co-stimulation | induction, % at 25 µM | 260,000 compounds, 0.83% hits | AID 940, 2007;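 active means compounds whose cAMP rise, as percent of the full-agonist control response, exceeds 60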;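 further: rat C6 glioma line stably carrying human EP2 under a CMV promoter; the protocol text gives 20 µM as final concentration; 100% = response of wells given 1 µM PGE2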
# Wee1 stabilizer: Wee1 degradation inhibitors, primary screen, cell-based, HeLa, Wee1K328M-luciferase, luminescence; Wee1-like protein kinase (Homo sapiens), P30291; HeLa Luc-Wee1K328M stability; 100% = proteasome inhibitor MG132 effect; reporter increase, % at 5 µM; 220,000 compounds, 1.2% hits; AID 1321, 2008;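 active means activation above the mean of all tested compounds plus 3 SD, set per screening run, cut at about 8.8% in these data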;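 further: cells exposed to compound for 20 h before luminescence read; 0% = DMSO alone and 100% = MG132 at 30 µM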
# HSV replic up: enhancers of HSV replication in host cells, fold increase, host cell viability | HSV replication augmentation in cells | maximum fold increase | 220,000 compounds, 0.005% hits; in the data active means maximum fold increase above about 1.5; inconclusive means no clear call, values can overlap the other calls; tested in PC3 cells
# EP2 antag: human EP2 receptor antagonists, primary screen, TR-FRET cAMP, C6 glioma cells; Prostaglandin E2 receptor EP2 subtype (Homo sapiens), P43116; C6 glioma cells expressing human EP2; cells stimulated with saturating PGE2; inhibition, % at 25 µM; 260,000 compounds, 0.52% hits; AID 1422, 2008;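 active means percent inhibition above 40 after rounding to a whole number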;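 further: rat C6 glioma host cells with rolipram phosphodiesterase inhibitor present; the protocol text gives 20 µM as final concentration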
# p47phox inh: p47phox/p22phox peptide binding inhibitors, primary screen, biochemical, uHTS, NADPH oxidase regulatory subunit | Neutrophil cytosol factor 1 (Homo sapiens), P14598 | fluorescence polarization, 2 h | inhibition, % at 24.7 µM | 220,000 compounds, 0.53% hits | AID 1274, 2008;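 active means inhibition above about 30%, limit read from the data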;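 further: 0% = p47phox with labelled peptide and 100% = labelled peptide alone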
# Furin inh: human furin inhibitors, primary screen, biochemical, fluorescence intensity; AID 463115, 2010; purified furin, fluorogenic substrate cleavage; inhibition, % at 20 µM or 30 µM; 220,000 compounds, 0.061% hits; P09958; in the data active means inhibition above about 25%
# Target sequence (P09958 108-714 limits assumed): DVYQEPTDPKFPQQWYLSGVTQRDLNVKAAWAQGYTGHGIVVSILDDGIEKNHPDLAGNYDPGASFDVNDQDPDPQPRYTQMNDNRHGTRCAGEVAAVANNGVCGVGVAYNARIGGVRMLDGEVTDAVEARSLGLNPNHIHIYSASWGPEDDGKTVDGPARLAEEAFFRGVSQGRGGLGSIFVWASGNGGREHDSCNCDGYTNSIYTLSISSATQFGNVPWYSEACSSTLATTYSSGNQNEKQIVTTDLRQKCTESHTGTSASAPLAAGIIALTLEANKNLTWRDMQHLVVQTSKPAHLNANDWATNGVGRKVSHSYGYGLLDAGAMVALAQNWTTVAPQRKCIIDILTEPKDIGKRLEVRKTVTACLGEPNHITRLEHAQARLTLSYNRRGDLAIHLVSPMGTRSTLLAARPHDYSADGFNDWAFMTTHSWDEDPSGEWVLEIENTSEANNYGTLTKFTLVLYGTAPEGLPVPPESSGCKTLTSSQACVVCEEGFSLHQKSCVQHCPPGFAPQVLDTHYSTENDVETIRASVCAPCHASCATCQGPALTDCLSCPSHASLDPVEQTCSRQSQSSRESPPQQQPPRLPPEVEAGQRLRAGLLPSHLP
# * = called active by the depositor; i = inactive; u = inconclusive; x = not tested or not shown; + = active, no number; ! = not confirmed by another sample.
SMILES,EP2 modulator,Wee1 stabilizer,HSV replic up,EP2 antag,p47phox inh,Furin inh
O=C(Nc1ccccc1)c1nnsc1S(=O)c1ccc(Cl)cc1 (centres undefined),-26,3,i,142*,-4,-14
COc1ccc(C(C)=O)cc1CSc1nc2ccccc2c(=O)n1-c1ccccc1,64*,-1,i,7,27,-19
C(=C\c1ccco1)/C=N/n1cnnc1,1,9.7*,i,7,-5,11
CCN(c1cccc2ccccc12)S(=O)(=O)c1ccc(Cl)nc1,65*,-1,i,3,-11,-18
CCC(=O)N1CCN(c2ccc(NC(=O)c3ccc([N+](=O)[O-])o3)cc2)CC1,-37,2,i,46*,-11,-23
CCOc1ccc2[nH]c(=O)c(CN(Cc3ccc(F)cc3)Cc3nnnn3Cc3ccco3)cc2c1,15,x,x,13,x,x
CCOC(=O)CCc1c(C)c2ccc(OCc3cc([N+](=O)[O-])ccc3OC)c(C)c2oc1=O,23,-1,i,6,30*,-16
CC1(C)Cc2c(C#N)c(N)sc(=S)c2CS1,-24,0,i,23,52*,-12
CCN(CC)c1ccc2nc3ccccc3[n+](CC)c2c1,-294,x,x,+,x,x
Cc1ccc(N(CC(=O)N2CCCCC2)S(C)(=O)=O)cc1Cl,-23,x,x,10,x,x
N#Cc1ccccc1N=C1CCCN1Cc1ccccc1,33,-1,i,12,-2,-21
C=CCOc1ccc(Cl)cc1C(=O)N1CCCC1c1nc2ccccc2[nH]1 (centres undefined),-19,x,x,4,x,x
COc1ccc(-c2nnc(SCC(=O)Nc3ncc(C)s3)n2-c2ccccc2)cc1OC,-39,9.9*,i,11,-9,4
Cc1sc2ncn(CCCCn3cnc4sc(C)c(C)c4c3=O)c(=O)c2c1C,-5,x,x,14,x,x
O=C1CSC(c2ccccc2)N1CC12CC3CC(CC(O)(C3)C1)C2 (centres undefined),-55,13*,i,8,-3,-14
O=C1CCc2cc(S(=O)(=O)NCC3(c4ccccc4)CCOCC3)ccc2N1,-4,x,x,8,x,x
COc1cccc(/C=N/NC(=O)c2cc3c(OC)cccc3[nH]2)c1OC,-11,0,i,9,-41,-15
O=C(COc1ccc(S(=O)(=O)N2CCCC2)cc1)Nc1cccc(F)c1,-21,x,x,7,x,x
CC1CCc2c(sc(NC(=S)NC(=O)c3ccccc3F)c2C(N)=O)C1 (centres undefined),-14,x,x,5,x,x
CCCn1c(SCC(=O)Nc2ccccc2F)nnc1C(C)C,-21,x,x,10,x,x
Cc1cc(C)cc(Nc2nc3c(S(=O)(=O)c4ccccc4)nnn3c3ccccc23)c1,3,4,i,11,34*,-52
Cc1ccc(C(C(=O)NC(C)(C)C)N(Cc2cccs2)C(=O)c2ccc3c(c2)OCCO3)cc1 (centres undefined),38,-1,i,7,52*,-13
O=C(Cn1c(=S)[nH]c2ccccc2c1=O)NCCc1ccccc1,-22,9.5*,i,2,-2,-35
Brc1ccc(-c2cnc(-c3cccs3)o2)cc1,61*!,1,i,6,-11,-16
Cc1cccc2cc(CN(C(=S)NC(C)c3ccccc3)C3CCCC3)c(=O)[nH]c12 (centres undefined),17,x,x,13,x,x
SMILES,EP2 modulator,Wee1 stabilizer,HSV replic up,EP2 antag,p47phox inh,Furin inh
O=[N+]([O-])c1ccc(/C=C/C2=NN(c3ccccc3)C(c3ccco3)C2)cc1 (centres undefined),8,1,u,8,34*,-3
CCOC(=O)C(C)n1nc(C)n2c(cc3sc(C)cc32)c1=O (centres undefined),-3,x,x,x,x,x
CC(=O)N(/C=C1\SC(=S)N(c2ccccc2)C1=O)c1ccccc1,-5,10*,i,11,-43,-6
Nc1ccccc1-c1nnc(-c2ccc(-c3ccccc3)cc2)o1,25,2,x,x,58*,-13
Cc1ccc2c(c1)C(=NC1CCCCC1)c1cc3ccccc3nc1-2,37,3,i,8,-31,12
NC(=S)N=Nc1c(O)[nH]c2ccc(F)cc12,-1,0,i,6,-17,-10
